Results from the supplement of paper PMC11219838.
A number with no mark means an inactive call.

These compounds were tested on Caenorhabditis elegans L1 (N2) (assay: survival and reproduction score of C. elegans L1 (0: 0-10 living worms, 1: 11-20, 2: 21-50, 3: >50, 4: overgrown) (score 0-4); higher = more worms, less nematicidal, active = 1 or less; extreme values may be limits of the assay). Conditions: 60 µM; 6 days; temperature: 20 °C.
Procedure, shortened: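 Each 96-well well received about 20 synchronized N2 L1 worms of C. elegans, E. coli HB101 and liquid NGM, plus compound pinned to 60 µM final (0.6% v/v DMSO). Sealed plates were incubated with shaking at 200 rpm, 20 °C, for 6 days. Survival and reproduction were rated under a dissection microscope as an ordinal score of living worms per well, averaged across biological replicates. The scale spanned 0 (0–10 worms) to 4 (overgrown, starved), and there were two replicates.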

| SMILES | survival and reproduction score |
| --- | --- |
| Cc1ccc(-c2nc(-c3cccnc3)no2)c(C)c1 | 0 (active) |
| Brc1ccc(-c2noc(-c3cccs3)n2)cc1 | 0 (active) |
| COc1ccc(-c2noc(-c3ccccc3C(=O)Nc3cccc(C)c3C)n2)cc1 | 4 |
| Cc1ccccc1-c1noc(COc2ccc(Cl)cc2Cl)n1 | 4 |
| COc1ccc(-c2noc(-c3ccccc3C(=O)Nc3ccc(NC(C)=O)cc3)n2)cc1 | 4 |
| Clc1ccc(-c2nnc(SCc3ccccc3)o2)cc1 | 4 |
| COc1ccc(Cl)cc1-c1noc(COc2ccc(Cl)cc2)n1 | 4 |
| N#Cc1ccccc1CSc1nnc(-c2ccco2)o1 | 4 |
| COc1cccc(-c2noc(-c3ccc(Cl)cc3)n2)c1 | 3 |
| COc1cccc(NC(=O)CSc2nnc(-c3ccc(C)cc3)o2)c1 | 4 |
| Cc1ccc(-c2nc(-c3ccncc3)no2)cc1Cl | 0 (active) |
| Cc1cccc(-c2nc(-c3ccc(Br)cc3)no2)c1 | 0 (active) |
| COc1cccc(-c2nc(-c3ccccc3)no2)c1 | 1.5 |
| CCOc1cc(-c2nc(-c3ccccc3C)no2)cc(OCC)c1OCC | 4 |
| O=C(c1ccccc1-c1nc(-c2ccccc2Cl)no1)N1CCCC1 | 4 |
| COc1ccc(-c2noc(-c3ccc(Cl)cc3Cl)n2)cc1 | 4 |
| COc1ccc(NC(=O)CSc2nnc(-c3ccccc3)o2)cc1 | 4 |
| Clc1ccc(OCc2ccccc2)c(-c2nc(-c3cccnc3)no2)c1 | 4 |
| CCn1cc(C(=O)CSc2nnc(-c3ccccc3)o2)c2ccccc21 | 4 |

| SMILES | survival and reproduction score |
| --- | --- |
| CC(=O)Nc1ccc(C(=O)CSc2nnc(-c3cccc(Br)c3)o2)cc1 | 4 |
| FC(F)(F)c1cccc(-c2noc(-c3ccccc3Cl)n2)c1 | 3 |
| CC(Oc1ccccc1)c1nc(-c2ccccn2)no1 (stereo not drawn) | 4 |
| COc1ccc(-c2noc(COc3ccc(C(C)(C)C)cc3Br)n2)cc1 | 4 |
| CC(C)(C)NC(=O)c1ccccc1-c1nc(-c2ccccc2)no1 | 4 |
| Fc1ccc(OCc2nc(-c3ccccc3)no2)cc1 | 3.5 |
| FC(F)(F)c1cccc(-c2noc(-c3ccc4c(c3)OCO4)n2)c1 | 4 |
| CCCC(=O)Nc1ccccc1-c1nc(-c2ccncc2)no1 | 4 |
| Cc1ccc(CSc2nnc(-c3ccncc3)o2)cc1 | 4 |
| COc1nc(C)ccc1-c1noc(-c2ccc(C(C)(C)C)cc2)n1 | 4 |
| Cc1c(C)n(C(=O)CSc2nnc(-c3ccccc3)o2)c2ccccc12 | 4 |
| Brc1ccc(-c2nc(-c3cccnc3)no2)cc1 | 0 (active) |
| Cc1ccccc1-c1nnc(SCc2ccccc2)o1 | 3 |
| Cc1ccccc1OCc1nc(-c2cccc(NC(=O)c3ccco3)c2)no1 | 4 |
| CCOc1nc(-c2ccccc2)ccc1-c1noc(-c2ccccc2F)n1 | 4 |
| CC(Sc1nnc(-c2ccco2)o1)C(=O)NC(c1ccccc1)c1ccccc1 (stereo not drawn) | 4 |
| COc1ccccc1-c1nnc(SCC(=O)Nc2nc(C)cs2)o1 | 4 |
| CCOc1ccccc1-c1nc(-c2ccc(Br)cc2)no1 | 3 |
| COc1ccccc1NC(=O)c1ccccc1-c1nc(-c2ccccc2F)no1 | 4 |
